In assay [1] the target is Cytochrome P450 3A4 (Homo sapiens) (UniProt P08684). The experiment in a line: qHTS Assay for Inhibitors and Substrates of Cytochrome P450 3A4 (AID 884). Further: nearly all actives have a fitted effect of over 50% in size. The settings on record: recombinant CYP3A4, Luciferin-PPXE luminescence; series mostly up to 57.1 µM. An outline of the steps: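 20 nM human CYP3A4 with 25 uM Luciferin-PPXE (at KM) in 200 mM KPO4, preincubated 10 min with compound; NADPH regeneration started a 60 min RT reaction. Luciferin detected by luminescence, normalized to 57 uM ketoconazole as full inhibition.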

The nature of assay [2]: Confirmation and Secondary Assay for Modulators of Hemoglobin Beta Chain Splicing at IVS2 654 locus (AID 910).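 Further: per-well total GFP intensity by laser scanning cytometry after 2-day treatment.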 The following applies: HeLa EGFP-654 splicing reporter, GFP fluorescence, 48 h; series mostly up to 46.1 µM. An outline of the steps: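 HeLa cells stably carrying EGFP interrupted by mutant beta-globin IVS2-654 intron (CMV-driven) were treated with compound for 2 days at 37C; corrected splicing was scored as total peak GFP intensity per well (488 nm excitation, 500-520 nm emission).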

For assay [3], the target named is Cytochrome P450 2D6 (Homo sapiens) (UniProt P10635). Nature of the assay: qHTS Assay for Inhibitors and Substrates of Cytochrome P450 2D6 (AID 891). Further: potency means the concentration at half of the fitted maximal effect; nearly all actives have a fitted effect of over 60% in size. The settings on record: recombinant CYP2D6, luciferin-ME EGE luminescence. In outline: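 Human CYP2D6 (5 nM) with 30 uM Luciferin-ME EGE (at Km) in 100 mM KPO4, compound preincubated 10 min, then NADPH regeneration system for 60 min at room temperature. Luciferin read by luminescence; normalized to 1.43 uM quinidine.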

This is an account of results in PubChem BioAssay (NCATS).

Records with an inconclusive call do not appear. A call without a number means that no potency is given here. Calls of active or inactive are those of the source. The call rests on the fitted dose curve; in most records, active means well fitted curve in the direction sought with a large enough effect; inconclusive means small, poorly fitted or top-dose-only effect, or another doubt; inactive means no such curve, though single readings can be large; an effect the other way counts as inactive or inconclusive.

Cytochrome P450 3A4 (Homo sapiens), sequence (P08684 whole entry, looked up): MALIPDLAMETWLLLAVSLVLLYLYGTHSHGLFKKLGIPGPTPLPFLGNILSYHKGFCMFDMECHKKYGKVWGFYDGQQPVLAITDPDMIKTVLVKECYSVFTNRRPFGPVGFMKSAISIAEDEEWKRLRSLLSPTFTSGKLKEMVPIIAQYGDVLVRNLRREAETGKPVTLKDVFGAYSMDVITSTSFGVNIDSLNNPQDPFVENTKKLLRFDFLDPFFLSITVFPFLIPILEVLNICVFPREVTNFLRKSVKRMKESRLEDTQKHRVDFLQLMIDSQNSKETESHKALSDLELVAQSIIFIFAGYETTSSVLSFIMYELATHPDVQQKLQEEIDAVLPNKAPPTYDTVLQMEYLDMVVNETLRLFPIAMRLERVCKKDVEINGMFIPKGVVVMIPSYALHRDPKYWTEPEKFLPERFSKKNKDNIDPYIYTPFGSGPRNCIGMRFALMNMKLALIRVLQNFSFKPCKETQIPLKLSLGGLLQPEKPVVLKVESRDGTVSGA
Cytochrome P450 2D6 (Homo sapiens), sequence (P10635 whole entry, looked up): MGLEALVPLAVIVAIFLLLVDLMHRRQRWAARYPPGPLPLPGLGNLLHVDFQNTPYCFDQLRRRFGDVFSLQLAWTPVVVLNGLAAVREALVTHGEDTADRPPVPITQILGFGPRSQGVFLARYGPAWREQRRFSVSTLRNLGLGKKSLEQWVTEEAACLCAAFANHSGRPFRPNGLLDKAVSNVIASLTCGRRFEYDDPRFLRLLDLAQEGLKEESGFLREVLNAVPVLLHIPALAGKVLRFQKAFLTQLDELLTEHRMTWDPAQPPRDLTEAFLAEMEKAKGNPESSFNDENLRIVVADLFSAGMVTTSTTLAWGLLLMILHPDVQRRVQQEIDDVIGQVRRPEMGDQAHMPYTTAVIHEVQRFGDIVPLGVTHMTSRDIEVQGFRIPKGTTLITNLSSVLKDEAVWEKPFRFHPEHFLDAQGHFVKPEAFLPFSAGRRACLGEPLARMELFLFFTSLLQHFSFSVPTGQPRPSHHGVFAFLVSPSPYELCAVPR

In the case of `CCN(CC)CCOc1ccc2c(c1)C(=O)c1cc(OCCN(CC)CC)ccc1-2`, the Potency result in assay [1] was “inactive”. The compound was classed as inactive in assay [2].
As to `CCCCCCCCNC(C)C(O)c1ccc(SC(C)C)cc1` (stereo not drawn), the result in assay [2] was inactive.
`CC(C)NCC(O)c1ccc2ccccc2c1` (stereo not drawn): in assay [1], the Potency entry was “inactive”. For the same compound, in assay [2], the compound was called inactive.
`CCCCc1cc2ccccc2c(OCCN(C)C)n1`: the Potency in assay [3] is 2 µM (active).
For `CC(=O)NCCCCCC(=O)O`, the Potency entry in assay [1] was “inactive”. For the same compound, the call in assay [2] was inactive.
With `CC(=O)NO`, the Potency entry in assay [1] was “inactive”. The outcome in assay [2] was inactive.
In the case of `C[N+]12CCC(CC1)C(OC(=O)C(O)(c1ccccc1)c1ccccc1)C2` (stereo not drawn), in assay [1], the Potency result is “inactive”. Besides, the compound was called inactive in assay [2].
Consider `COc1ccc(-c2cc(C(F)F)nn2-c2ccc(S(N)(=O)=O)cc2)cc1F`, for which the Potency result in assay [1] is “inactive”. Moreover, the compound was called inactive in assay [2].
With `O=C(O)P(=O)(O)O`, the Potency result in assay [1] was “inactive”. Further, in assay [2], the compound was classed as inactive.
`COc1ccc(CN(CCN(C)C)c2ncccn2)cc1`: the Potency result in assay [1] was “inactive”. Further, the result in assay [2] was inactive.
